The entries come from a sample that favours hits as a whole.
ST2 inh: inhibitors of human ST2 (IL1RL1) binding to IL-33; AlphaLISA ST2-Fc/biotin-IL-33 interaction, 1 h; inhibition, % for hits at 17 µM; hit rate 2.3% among 78,000; in the data active = inhibition above about 30%
Target sequence (Q01638 whole entry, looked up): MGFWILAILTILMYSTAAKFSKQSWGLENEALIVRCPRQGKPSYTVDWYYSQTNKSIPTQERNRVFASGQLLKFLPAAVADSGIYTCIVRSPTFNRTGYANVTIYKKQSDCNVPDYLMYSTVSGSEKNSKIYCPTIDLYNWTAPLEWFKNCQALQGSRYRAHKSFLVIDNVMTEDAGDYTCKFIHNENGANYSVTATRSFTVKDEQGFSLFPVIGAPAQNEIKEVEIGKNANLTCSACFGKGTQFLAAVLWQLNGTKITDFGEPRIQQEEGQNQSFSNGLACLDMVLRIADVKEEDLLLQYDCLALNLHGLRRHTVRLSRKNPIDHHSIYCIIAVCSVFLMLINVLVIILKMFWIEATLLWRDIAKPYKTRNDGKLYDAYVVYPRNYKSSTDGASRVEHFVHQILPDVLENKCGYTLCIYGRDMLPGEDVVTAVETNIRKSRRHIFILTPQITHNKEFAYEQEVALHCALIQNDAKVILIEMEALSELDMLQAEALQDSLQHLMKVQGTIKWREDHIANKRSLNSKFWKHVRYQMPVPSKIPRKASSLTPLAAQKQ
An asterisk follows results filed as active; i = inactive; ! = a repeat was not active.

SMILES | ST2 inh
Cc1ccc(C2=N/C(=C\c3ccccc3)C(=O)O2)cc1[N+](=O)[O-] | i
O=C1CCc2cc(S(=O)(=O)N3CCCCC3)ccc2N1 | i
O[C@@H]1C[C@@H](c2nc(-c3ccc(C(F)(F)F)cc3)no2)N(Cc2ccc(-c3ccccn3)cc2)C1 | i
c1ccc(-c2nnc(-c3cc4ccccc4o3)o2)cc1 | i
CC1CC2=C(CC3C(C)(CCC4(O)C(C)(C)C=CC(=O)C34C)O2)C(=O)O1 (stereo not given) | i
CN(C)c1ccc(CN2C[C@H](O)C[C@H]2c2nc(-c3ccccn3)no2)cc1 | i
COC1(c2ccccc2)CCN(S(=O)(=O)NCc2ccccc2)CC1 | i
CC(=O)c1ccc(C(=O)Nc2ccc(N3CCOCC3)cc2)cc1 | i
COC(=O)c1cccc(NC(=S)N[C@H]2CO[C@H]3[C@@H]2OC[C@@H]3Nc2nccc(C(C)(C)C)n2)c1 | i
O=c1[nH]nc(C[N+](=O)[O-])c2ccccc12 | 30.0%*
Cc1ccccc1-c1nc2cc(N=Cc3cc([N+](=O)[O-])ccc3O)ccc2o1 | i
CCc1oc(C(=O)N[C@@H]2c3ccccc3C[C@@H]2O)cc1CN1CCCC1 | i
COc1ccc(C(=O)N2CCN(c3ccc([N+](=O)[O-])cc3)CC2)cc1OC | i
O=C(O)C1CCN(c2ccc(C(F)(F)F)cc2[N+](=O)[O-])CC1 | i
COc1cccc(NC(=O)N[C@H]2[C@H](O)[C@@H](N3CCOCC3)[C@@H]3OC[C@H]2O3)c1 | i
COc1ccccc1CCC(=O)Nc1cnn(CC(=O)NC2Cc3ccccc3C2)c1 | i
CCCn1cnc2cc(NCc3ccncc3)ccc21 | i
Cn1c(=O)c2c(nc(NCCO)n2Cc2cccc(Cl)c2)n(C)c1=O | i
COc1cccc(NC(=O)N[C@H]2[C@H](O)[C@@H](N3CCN(C(C)=O)CC3)[C@@H]3OC[C@H]2O3)c1 | i
O=C(O)c1ccc(CN2C[C@H](O)C[C@H]2c2nc(-c3ccccc3)no2)cc1 | i
O=[N+]([O-])c1ccc(C2CNC(c3ccc4c(c3)OCO4)O2)cc1 (stereo not given) | i
CCOC(=O)C1=NN(c2ccc(Br)cc2)C2C(=O)N(c3ccccc3OC)C(=O)C12 (stereo not given) | i
CC(C)(C)n1nc2c(c1NC(=O)c1cc(Br)ccc1Cl)CS(=O)C2 (stereo not given) | i
CC(C)Cc1ccc(S(=O)(=O)NC2CCCC(C)C2C)cc1 (stereo not given) | i
Cc1ccc(NC(=O)c2cc3c(C)nn(-c4ccccc4)c3s2)cc1[N+](=O)[O-] | 36.0%*
SMILES | ST2 inh
CCC(C(=O)Nc1sc2c(c1C#N)CCCCC2)N1C(=O)c2ccccc2C1=O (stereo not given) | i
COc1ccc(OC)c(N/C=C(\C#N)c2nc(-c3cc4ccccc4oc3=O)cs2)c1 | 37.0%*
C[C@@H](NC(=O)/C(C#N)=C/c1ccc(O)c(O)c1)c1ccccc1 | 58.0%*
Cc1ccc2cc3cc(C(=O)NC(C)C)sc3nc2c1 | i
Cc1cc(C)nc(Sc2ccc([N+](=O)[O-])cn2)n1 | i
Nc1ccc(-c2ccc(F)cc2Cl)cn1 | 35.0%*
CCCc1cc(C(=O)Nc2cccc(O)c2)no1 | i
NS(=O)(=O)c1ccc(CCNC(=O)C2Cc3ccccc3N2C(=O)c2ccccc2)cc1 (stereo not given) | i
CCCCn1ncc(C)c1NC(=O)[C@H]1CCCO1 | i
C=C(C)Cn1c(CCNC(=O)c2cccs2)nc2ccccc21 | i
Cc1nn(S(=O)(=O)c2ccccc2[N+](=O)[O-])c(C)c1Sc1ccc([N+](=O)[O-])cc1 | 43.0%*
CCOc1ccc(NC2=CC(=NS(=O)(=O)c3ccc(F)cc3)c3ccccc3C2=O)cc1 | 95.0%*
COc1cc(NC(=O)CCC2CCCN(C(=O)c3c[nH]c4ccccc34)C2)cc(OC)c1 (stereo not given) | i
CCCCNc1nc2c(c(=O)n(C)c(=O)n2C)n1Cc1ccc(Cl)cc1Cl | i
Cc1noc(C)c1C(=O)NC1CC(=O)N(Cc2cccc3ccccc23)C1 (stereo not given) | i
CN1CCN(S(=O)(=O)N2CCC(n3cc(C4CC4)nn3)CC2)CC1 | i
CCOc1cc(CN2CCN(Cc3cc(Br)ccc3OC)CC2)ccc1OC | i
Cc1ccccc1OCCOc1ccc([N+](=O)[O-])cc1/C=C1\C(=O)NN(c2ccccc2)C1=O | 35.0%*
N#Cc1cc([N+](=O)[O-])cnc1Sc1ccccc1 | 32.0%*
CC(=O)Nc1cccc(OCc2cc(=O)n3cc(Cl)ccc3n2)c1 | i
Nc1cc(=O)[nH]c(SCC(=O)c2cccs2)n1 | i
Cc1ccc(N2CC(NC(=O)Cc3ccc(Cl)cc3)CC2=O)cc1C (stereo not given) | i
Cc1ncsc1CCC(=O)N(C)Cc1cc(C2CC2)n[nH]1 | i
Cc1nn(C(=O)c2cccnc2)c(C)c1Sc1ccc(Br)cc1 | i
COc1ccc(-c2cc(C(F)(F)F)nc(NCc3cccs3)n2)cc1 | i
SMILES | ST2 inh
COc1ccc(C2C(C#N)=C(N)Oc3n[nH]c(C)c32)cc1COc1ccccc1C (stereo not given) | i
Cn1c(=O)c2c(nc([N+](=O)[O-])n2Cc2ccc(F)cc2)n(C)c1=O | i
Cc1ccccc1OCc1nc(C#N)c(NCc2ccc(F)cc2)o1 | 34.0%*
O=C(c1ccccc1)N1CCN=C1SCc1c(F)cccc1Cl | i
COc1ccc(NC(=O)N[C@H]2[C@H](O)[C@@H](N3CCC(Cc4ccccc4)CC3)[C@@H]3OC[C@H]2O3)cc1 | i
CCOc1ccc(-c2nc3s/c(=C\c4ccc(OC)cc4)c(=O)n3n2)cc1 | i
O=C(NCc1ccccc1-n1cncn1)c1onc2ccccc12 | i
Cc1ccc(-c2nnc(-c3nc(NC4CCS(=O)(=O)C4)c4ccccc4n3)o2)cc1 (stereo not given) | i
CC(C)(C)c1ccc(-c2cc(C[C@H]3CNCC[C@H]3CC(=O)NCc3ccccc3)no2)cc1 | i
Cc1cccc(N2C(=O)CC(N3CCN(c4ccc(F)cc4)CC3)C2=O)c1 (stereo not given) | i
COc1ccc(CCNc2ncnc3scc(-c4ccccc4)c23)cc1OC | i
C[C@H](NC(=O)CCc1ccccc1)c1ccccc1 | i
O=C1Nc2ccccc2C1=Nc1ccc(C(=O)O)cc1 | i
COC(=O)c1cc(N2C[C@H]3CC=C(C)C[C@H]3C2)ncn1 | i
COc1cccc(NC(=O)/C(C#N)=C\c2cn(Cc3ccccc3)c3ccccc23)c1 | 35.0%*
CC(C)CCSc1nnc2[nH]c(=O)cc(N)n12 | i
COc1ncc(C(=O)N2C[C@H]3CC=C(C)C[C@H]3C2)cn1 | i
O=C(NC[C@H]1O[C@@H](CO)[C@@H](O)[C@H]1N1CCCC1)c1ccco1 | i
Cc1cccc(C2(C)CC(C)(C)N(C(=O)CSc3ncn[nH]3)c3ccccc32)c1 (stereo not given) | i
COc1cc(C)c(CN2CCN(c3ccc([N+](=O)[O-])cc3)CC2)cc1C | 32.0%*
CCOC(=O)c1c(-c2ccc(Cl)cc2)csc1NC1=NS(=O)(=O)c2ccccc21 | i
O=C1NC(=Nc2ccccc2)SC1Cc1cccc([N+](=O)[O-])c1 (stereo not given) | i
CCOc1ccc(-c2nc3cc(N=Cc4cc([N+](=O)[O-])ccc4O)ccc3o2)cc1 | i
Cc1noc(CSCc2nc(CC(C)C)nn2-c2ccccc2)n1 | i
CC(C)c1ccc(-c2nc(N3CCCC3)[nH]c(=O)c2C#N)cc1 | i
SMILES | ST2 inh
O=C(c1ccc(Br)cc1)c1ccc2c(c1)OCCO2 | i
CCc1nc(NC)nc(OC)n1 | 68.0%*
CC(=O)c1sc(NC(=O)c2ccc(S(=O)(=O)N3CCc4ccccc43)cc2)nc1C | i
COCCNC(=O)c1c[nH]c2ccc(S(=O)(=O)Nc3cccc(Cl)c3C)cc2c1=O | i
COc1cc2c(cc1OC)C(C(=O)NCCN(C)C)C(c1ccccc1F)N(C)C2=O (stereo not given) | 32.0%*
Cc1ccc2nc(NC(=O)c3cnccn3)sc2c1 | i
O[C@@H]1C[C@@H](c2nc(-c3cccnc3)no2)N(Cc2ccccc2)C1 | i
COc1ccc(C=Nc2sc3c(c2C#N)CCC(C)C3)cc1OC (stereo not given) | 39.0%*
CC(C)N(CCCNC(=O)C1CCCN1c1nnc(N2CCCC2=O)s1)Cc1ccccc1 (stereo not given) | 34.0%*
